High-throughput results as filed in PubChem BioAssay.
TrxR1 substrate: qHTS Assay for Substrates of Mammalian Selenoprotein Thioredoxin Reductase 1 (TrxR1): qHTS; actives 0.01% (n = 390,000); purified TrxR1 substrate turnover, NADPH consumption readout; Thioredoxin reductase 1, cytoplasmic (Rattus norvegicus), O89049; Potency, µM (titrated, usually from 114 µM); further: nearly all actives have a fitted effect of over 50% in size
Target sequence (O89049 whole entry, looked up): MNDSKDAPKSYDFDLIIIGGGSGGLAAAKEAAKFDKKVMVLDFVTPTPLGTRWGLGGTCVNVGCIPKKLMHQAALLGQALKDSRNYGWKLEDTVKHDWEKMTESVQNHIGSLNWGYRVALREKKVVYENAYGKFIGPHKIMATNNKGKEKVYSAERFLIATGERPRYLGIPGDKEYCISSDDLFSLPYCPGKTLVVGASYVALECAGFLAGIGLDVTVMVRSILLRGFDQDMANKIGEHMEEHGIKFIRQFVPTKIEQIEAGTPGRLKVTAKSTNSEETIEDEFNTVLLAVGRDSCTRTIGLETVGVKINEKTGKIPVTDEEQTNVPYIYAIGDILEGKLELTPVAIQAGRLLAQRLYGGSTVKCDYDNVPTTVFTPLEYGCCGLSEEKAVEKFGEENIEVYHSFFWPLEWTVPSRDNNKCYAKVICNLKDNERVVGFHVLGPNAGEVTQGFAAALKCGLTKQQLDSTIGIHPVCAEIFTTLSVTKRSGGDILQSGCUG
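Rat TrxR1, dispensed at 90 nM, was prereduced with 400 uM NADPH (final) for 5 min at ~22 deg C, then incubated with compound 15 min before 400 uM selenite. A first-read NADPH fluorescence drop versus no-compound background flagged substrates.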
IDH1 R132H inh: qHTS for Inhibitors of mutant isocitrate dehydrogenase 1 (IDH1): qHTS. IDH1-R132H enzyme, NADPH consumption, diaphorase/resazurin fluorescence. Isocitrate dehydrogenase [NADP] cytoplasmic (Homo sapiens), O75874. actives 0.093% (n = 390,000). Potency, µM (titrated, usually from 76.6 µM), actives largely listed as inhibitors; further: nearly all actives have a fitted effect of over 65% in size
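IDH1-R132H (0.5 ug/mL) preincubated 30 min with compound, then NADPH (0.016 mM) and alpha-KG (2 mM) added; 80 min at RT, pH 7.5. Remaining NADPH coupled via diaphorase/resazurin to fluorescence (540/590 nm); concentration-response curves normalized to no-enzyme control.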
Eya2 phos inh: qHTS Assay for Inhibitors of the Phosphatase Activity of Eya2; recombinant Eya2, OMFP fluorescence dephosphorylation (OMFP is methylfluorescein phosphate); Potency, µM (top dose mostly 76.9 µM), most hits filed as inhibitors; actives 0.006% (n = 330,000); AID 488837, 2010
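Eya2 (0.2 uM) preincubated 10 min at ambient with compound, then OMFP substrate added at 50 uM; 10 min reaction in 50 mM HEPES pH 7.5, 50 mM NaCl, 5 uM MgCl2, 0.05% BSA, 1 mM DTT. Fluorescence read at Ex 485/Em 525 nm.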
TrxR1 inh: qHTS Assay for Inhibitors of Mammalian Selenoprotein Thioredoxin Reductase 1 (TrxR1): qHTS; Thioredoxin reductase 1, cytoplasmic (Rattus norvegicus), O89049; recombinant rTrxR1, NADPH fluorescence consumption, selenite substrate; Potency, µM (series often up to 114 µM), most hits filed as inhibitors; actives 1% (n = 390,000); AID 588453, 2011; further: nearly all actives have a fitted effect of over 65% in size
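Rat TrxR1 (90 nM in the dispensed reagent) was pre-reduced with 400 uM NADPH for 5 min at room temperature, then incubated with compound for 15 min. After 400 uM selenite was added, NADPH fluorescence (Ex 340/Em 450 nm) was followed for 8 min.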
FBPA coupling cs: qHTS Assay for Inhibitors of Fructose-1,6-bisphosphate Aldolase from Giardia Lamblia: Coupling assay counterscreen; actives 0.67% (n = 290,000); AID 2472, 2010; activity change, negative = inhibition, % at 58.2 µM, hits read low; coupling enzyme system counterscreen, AmpLite Red fluorescence; in the data active means activity change below about -30%
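Compounds tested against the coupling enzymes alone at 57.5 uM final; readout was AmpLite Red fluorescence (525/598 nm) after 20 min at RT.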
Each line names hits and unclear results; the compound was inactive in the other large screens; ! = a repeat was not active. This is a sample that favours compounds with a hit; in the whole collection about 1.5% have one here. Unless noted, the call rests on the fitted dose curve; in most records, active means well fitted curve in the direction sought with a large enough effect; inconclusive means small, poorly fitted or top-dose-only effect, or another doubt; inactive means no such curve, though single readings can be large; an effect the other way counts as inactive or inconclusive.

O=C1CC(N2CCN(c3ccccn3)CC2)C(=O)N1c1ccc(F)cc1 (centres undefined)	none
O=C(C=Cc1cccc(Cl)c1)c1ccccc1	TrxR1 inh 39.8µM (no result: Eya2 phos inh, FBPA coupling cs)
Cc1cn(C2CC3OCC(NC(=O)C4CCCN4C(=O)OC(C)(C)C)C3O2)c(=O)[nH]c1=O (centres undefined)	none (no result: IDH1 R132H inh, Eya2 phos inh)
CC(=O)[C@H]1[C@@H]2C(=O)N(c3cccc(Cl)c3)C(=O)[C@@H]2[C@H]2c3ccccc3C=CN21	TrxR1 inh inconclusive, FBPA coupling cs -36
CC1(C)c2ccccc2N2CCC(=O)NC21/C=C/c1ccco1 (centres undefined)	TrxR1 inh 40µM
CC(C)(C)c1ccc(NC(=O)COC(=O)c2ccccc2OCC(=O)Nc2ccc(Br)cc2)cc1	none (no result: IDH1 R132H inh, Eya2 phos inh, FBPA coupling cs)
CC(=O)n1cc(N(C(=O)CCl)c2ccc(C)cc2)c2ccccc21	TrxR1 inh 2µM
CCn1nc(C)cc1C(=O)Sc1cccc(Br)c1	TrxR1 inh 7.9µM
O=C(/C=C/c1ccco1)N1CCCC(c2ccccc2)C1 (centres undefined)	TrxR1 inh 31.6µM
O=C1CC(N2CCN(c3ccccn3)CC2)C(=O)N1CC(c1ccccc1)c1ccccc1 (centres undefined)	TrxR1 inh 25.1µM
CCCN1CNc2c(c(=O)[nH]c(=S)n2CCc2cc(Cl)cc(Cl)c2)C1	none (no result: IDH1 R132H inh, Eya2 phos inh, FBPA coupling cs)
O=C(/C=C/c1ccccc1Cl)c1cccnc1	TrxR1 inh 7.08µM
COc1cc(N(C)C)c(OC)cc1/C=C1\Cc2ccccc2C1=O	none (no result: IDH1 R132H inh, Eya2 phos inh, FBPA coupling cs)
C[N+](C)(CCCCCI)c1ccc(/C=C/c2nc3ccccc3s2)cc1	none (no result: IDH1 R132H inh, Eya2 phos inh, FBPA coupling cs)
CCOC(=O)c1c(C)oc2c1c(C=NCCO)c(O)c1ccccc12	FBPA coupling cs -65
Cc1ccc(/C=C/C(=O)N2CCc3ccccc32)o1	TrxR1 inh 3.16µM
CCOC(=O)NCCOc1ccc(Oc2ccccc2)cc1	none (no result: TrxR1 substrate, IDH1 R132H inh, Eya2 phos inh, TrxR1 inh)
Cc1cccc(N=Cc2[nH]c3ccc(Br)c(Cl)c3c2O)c1	TrxR1 inh inconclusive, FBPA coupling cs -33
O=S(=O)(O)CCS	none (no result: Eya2 phos inh)
CCOc1ccc(NC(=O)c2nc(S(=O)(=O)Cc3ccc(C)cc3)ncc2Cl)cc1	TrxR1 inh inconclusive (no result: IDH1 R132H inh, Eya2 phos inh, FBPA coupling cs)
CN1C(=O)C(Cl)(Cl)C(=O)c2ccccc21	FBPA coupling cs -75
CN1CCN(CC(=O)n2c3c(c4ccccc42)CCCC3)CC1	FBPA coupling cs -47
CCCC(=O)OCCNc1cc(Sc2nc3ccccc3[nH]2)c2nonc2c1[N+](=O)[O-]	TrxR1 inh 1µM
C=CCOc1ccccc1CNc1ccc2c(c1)OCCO2	FBPA coupling cs -37
CN1CCOc2cc(S(=O)(=O)N3CCN(c4nc(-c5cccs5)nc5ccccc45)CC3)ccc21	none (no result: IDH1 R132H inh, Eya2 phos inh, FBPA coupling cs)
CCOc1ccc(Cl)cc1/C=N/NC(=O)CNC(=O)c1ccccc1	FBPA coupling cs -38
O=C(O)c1cc(-c2ccc(Cl)s2)nc2ccccc12	none
Cc1cccc2cccnc12	none (no result: FBPA coupling cs)
CCC(C)(C)NC(=O)C(c1ccc(C)cc1)N(Cc1ccco1)C(=O)Cn1nnc2ccccc21 (centres undefined)	none
CCCCNC(=O)Cn1c(SCc2cccc(C)c2)nc2ccncc21	none (no result: IDH1 R132H inh, Eya2 phos inh, FBPA coupling cs)
Cc1cccc(NC(=O)CN2C(=O)N/C(=C/c3ccc(C)o3)C2=O)c1	TrxR1 inh 40µM
COc1ccc(CNc2nc(NCc3ccc(OC)cc3)c3ncn(C4CCCCC4)c3n2)cc1	none (no result: TrxR1 substrate, IDH1 R132H inh, Eya2 phos inh, TrxR1 inh)
O=C(N/N=C/c1ccncc1)c1ccccc1[N+](=O)[O-]	none
Cc1ccc(NCc2ccc(O)c3ncccc23)cc1C	TrxR1 inh 2µM
COc1ccccc1CC(=O)NO	none (no result: IDH1 R132H inh, Eya2 phos inh, FBPA coupling cs)
CCOC(=O)C1OC1C(=O)N[C@@H](CC(C)C)C(=O)NCCC(C)C (some centres undefined)	none (no result: TrxR1 substrate, IDH1 R132H inh, Eya2 phos inh, TrxR1 inh)
COc1ccc(C(=O)Nc2ncnc3nc[nH]c23)cc1	none (no result: IDH1 R132H inh, Eya2 phos inh, FBPA coupling cs)
Cc1ccc(C(=O)c2coc3cc([N+](=O)[O-])c(O)c([N+](=O)[O-])c23)cc1	TrxR1 inh inconclusive, FBPA coupling cs -35
C[C@@H]1C(=O)O[C@H]2C[C@@]34[C@H]5C[C@@H](C(C)(C)C)[C@]36[C@H](OC(=O)[C@H]6O)O[C@]4(C(=O)O5)[C@]21O	none (no result: TrxR1 substrate, IDH1 R132H inh, Eya2 phos inh, TrxR1 inh)
O=C(N/N=C/c1ccc(N2CCOCC2)o1)c1ccccc1[N+](=O)[O-]	TrxR1 inh 8.9µM
C=CS(=O)(=O)c1sc(Cl)c(N2CCOCC2)c1[N+](=O)[O-]	IDH1 R132H inh inconclusive, TrxR1 inh 0.32µM
O=C(/C=C/c1ccco1)N1CCc2ccccc21	TrxR1 inh 56.2µM
COc1ccc(C(=O)c2coc3c2C(=O)C(=O)c2ccccc2-3)cc1	FBPA coupling cs -75
CCCCC[C@H](O)/C=C/[C@H]1OC(O)C[C@H](O)[C@@H]1C/C=C\CC(=O)O (some centres undefined)	none (no result: TrxR1 substrate, IDH1 R132H inh, Eya2 phos inh, TrxR1 inh)
O=C(c1ccccc1)N(Cc1ccco1)Cc1cccs1	TrxR1 inh inconclusive (no result: Eya2 phos inh, FBPA coupling cs)
CCc1ccc(C=O)cc1	none (no result: IDH1 R132H inh, Eya2 phos inh, FBPA coupling cs)
CN(C)CC/C=C1\c2ccccc2COc2ccccc21	TrxR1 inh 32µM!
C/C=C\C1=CCCC1Nc1ncnc2ccc(-c3c(C)noc3C)cc12 (centres undefined)	none (no result: TrxR1 substrate, IDH1 R132H inh, Eya2 phos inh, TrxR1 inh)
O=C(Nc1ccccc1)Nc1ccc(Oc2ncnc3cc(Cl)ccc23)nc1	none
Cc1ccc(C(=O)N2CCC(C(=O)c3ccc(F)cc3)CC2)cc1	none (no result: Eya2 phos inh, FBPA coupling cs)
COc1ccccc1N1CCN(C(=O)/C=C/c2ccco2)CC1	TrxR1 inh 39.8µM
O=C(O)/C=C/C(=O)Nc1ccc(Oc2ncnc3cc(Cl)ccc23)nc1	TrxR1 inh 56.2µM
COc1cc(C=c2c3ccccc3n3c2cc(-c2ccccc2)[n+]3C)cc(OC)c1OC	TrxR1 inh 50µM (no result: Eya2 phos inh, FBPA coupling cs)
CC1CCC(C(C)C)C(P(=O)(c2ccccc2)c2ccccc2)C1 (centres undefined)	none (no result: TrxR1 substrate, IDH1 R132H inh, Eya2 phos inh, TrxR1 inh)
